# Test results reported in PubChem BioAssay AID903 (National Center for Advancing Translational Sciences (NCATS), 2007).
# The whole screen tested about 55,000 compounds, of which about 340 (0.62%) were called active. Not shown: some 3% with an inconclusive outcome. Calls come from the whole dose curve; as a rule, active = well fitted cell-killing curve with a large enough effect; inconclusive = small, poorly fitted or top-dose-only effect; inactive = no such curve, though single readings can be large or run the other way. Only a selection was taken, and actives are over-represented in it overall.
# Assay: qHTS Screen for Compounds that Selectively Target Cancer Cells with p53 Mutations: Cytotoxicity of p53 Null Cells at the Permissive Temperature; note: nearly all actives have a fitted effect of over 55% in size;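 for activity change, negative = cytotoxicity: 0% = DMSO only and -100% = full killing by 100 µM tamoxifen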
# Details: H1299-neo p53 null cells, ATP luminescence, 24 h, 32C; series mostly up to 46.1 µM; activity change, negative = cytotoxicity: at the top concentration
# Source text: NIH Chemical Genomics Center [NCGC] NIH Molecular Libraries Screening Centers Network [MLSCN] MLSCN Grant: 1 X01 MH079844-01 Assay Submitter (PI): Dr. SUN, YI, University of Michigan NCGC Assay Overview: Synthetic Lethal Screen for Compounds to Kill Cancer Cells with p53 Mutation. Tumor suppressor gene p53 serves as a major cellular barrier against tumorigenesis. […] The goal of this screening is to identify small molecule probes that selectively kill cancer cells with mutations in p53. This screening was carried out using two lines of H1299 lung cancer cells. The H1299-p53 A138V line express a temperature sensitive p53 mutant (p53ts) in which the mutant p53 protein (A138V) is in the mutant confirmation when grown at 39C (the nonpermissive temperature) and in the wild type conformation when grown at 32C (the permissive temperature). A H1299-neo line (p53 null) grown at both 39C and 32C were used as counter-screens to filter out false positive associated with temperature shifting. The small molecular compounds that selectively target mutant p53-containing cancer cells were selected as candidate probes for further study. A cytotoxicity assay based on the measurement of ATP contents in cells was used in this screen. Concentration-responses of all the compounds in the library collection were determined in qHTS using the cell lines and temperature conditions as above.
# NCGC Assay Protocol Summary: Both the H1299-p53A138V and H1299-neo cell lines were provided by Dr.Yi Sun, a PI at the University Michigan. The cells were maintained and cultured at 37C. The resuspended frozen cells were used to plate the cells in the 1536-well assay plates at a density of 600 cells per well in 5 ul medium. The assay plates with the cells were incubated at 37C for 16 to 30 hours before the experiments. The library compounds in DMSO solution were added to the cells in assay plates and incubated 24 hours at 39C (for mutant p53 conformation) or 32C (for normal p53 conformation as control). An ATP_lite assay kit (PerkinElmer) was used to determine the cell viability. Tomaxifen (100uM) was used as the positive control for cell killing. Data were normalized to the controls for basal activity (DMSO only) and 100% killing (100uM tamoxifen). AC50 values were determined from concentration-response data modeled with the standard Hill equation. P53 assay protocol: 1. Reagent; 5 uL H1299-p53A138V or H1299-neo cell cells/well 2. Time; overnight; 37C incubation 3. Compounds; 23 nL; 5.9 nM to 46 uM 4. Controls; 23 nL; Tamoxifen 100 uM 5. Time; 24 hr; 32C incubation 6. Reagent; 3 uL; ATP_Lite reagent 7. Time; 20 min; Room Temperature 8. Detection; Luminescence; Viewlux plate reader Keywords: p53, synthetic lethal, cancer, cell viability, cytotoxicity, H1299 cell line, luminescence, MLSMR, MLSCN, NIH Roadmap, qHTS, NCGC
# Potency is the fitted concentration of half-maximal effect.
SMILES,"activity change, negative = cytotoxicity",Potency
Cc1cc(=O)n(CC(=O)Nc2cccc([N+](=O)[O-])c2)c(-n2nc(C)cc2C)n1,-0.133% (inactive),
Cc1cccc(-n2ncc(C(=O)N3CCC(C)CC3)c2C2CCN(C(=O)OC(C)(C)C)CC2)c1,2.94% (inactive),
Cc1ccccc1NC(=O)CN1C(=O)C(C)(C)c2ccccc21,-2.97% (inactive),
COc1ccc(CNC(=O)CS(=O)Cc2nc(-c3cccc(C)c3)oc2C)cc1 (stereo not drawn),-2.83% (inactive),
CCN(CC)S(=O)(=O)c1nnc(NC(=O)COc2ccccc2Cl)s1,-17.3% (inactive),
Cc1ccccc1NC(=O)c1c(NC(=O)c2ccccc2F)sc2c1CCC(C)C2 (stereo not drawn),1.58% (inactive),
CCNC(=O)Cn1nc(C)n2c(cc3c(OC)cccc32)c1=O,-6.05% (inactive),
Cc1ccc(-n2c(CNc3ccc(F)cc3)nnc2SCC(=O)N2CCOCC2)cc1,-5.26% (inactive),
CCCCc1nn2c(=O)cc(COC(=O)c3cccc(NC(=O)COc4ccccc4)c3)nc2s1,-9.02% (inactive),
Cc1ccc(CSc2nc3cccnc3n2Cc2ccc(C(=O)NC3CC3)cc2)cc1,,2.51 µM (active)
Cc1ccc(CSc2nc3ccsc3c(=O)n2CCC(C)C)cc1,-2.95% (inactive),
O=C(NCC(c1ccc(Cl)cc1)N1CCOCC1)c1ccccc1F (stereo not drawn),0.172% (inactive),
Cc1ccc(-c2nnc(SCC(=O)N/N=C/c3cccs3)n2-c2ccc(C)cc2)cc1,-10.3% (inactive),
CCC(C(=O)Nc1cccc(-c2nc3cccnc3s2)c1C)c1ccccc1 (stereo not drawn),5.41% (inactive),
CCOC(=O)NC(=O)CSc1nnc(SCCC(=O)O)s1,-2.55% (inactive),
CCc1ccc(CNC(=O)C2CCN(c3nn4cc(-c5ccc(F)cc5)nc4s3)CC2)cc1,0.0691% (inactive),
COc1ccc(NC(=O)c2ccco2)cc1NC(=O)c1ccc(C#N)cc1F,-5.82% [at 9.22 µM] (inactive),
CCOC(=O)C1=C(c2ccccc2)Nc2ncnn2C1c1ccc(Cl)cc1 (stereo not drawn),24.7% (inactive),
COC(=O)c1c(NC(=O)c2ccc(Cl)c(Cl)c2)sc2c1CCCC2,3.23% (inactive),
Cc1cccc(OCc2ccc(C(=O)Nc3ccc(F)cc3)cc2)c1,-16.1% (inactive),
CCCCOc1ccc(Cn2c(=O)oc3ccc(C)cc32)cc1OC,-0.124% (inactive),
O=C(NC1CCCCC1)c1ccc(Cn2c(SCc3ccccc3)nc3cccnc32)cc1,-13.1% (inactive),
O=C(NCc1ccc(F)cc1)c1ccc(Cn2c(SCc3ccc(F)cc3)nc3cccnc32)cc1,-23.4% (inactive),
COc1ccc2cc(-c3nc(Cl)c4c5c(sc4n3)CC(C)CC5)c(=O)oc2c1 (stereo not drawn),-0.526% (inactive),

SMILES,"activity change, negative = cytotoxicity",Potency
O=C(Nc1nc2c(s1)CCCC2)c1ccccc1F,,6.31 µM (active)
COc1cccc(C2C(C(=O)Nc3ccc(C)cc3C)=C(C)Nc3c(C(=O)Nc4ccccc4)cnn32)c1 (stereo not drawn),30.5% (inactive),
Cc1cccc(N2CCN(C(=O)c3ccc(Nc4nc5ccccc5n5nnnc45)cc3)CC2)c1C,-5.36% (inactive),
O=C(COc1nc2ccccc2nc1N1CCOCC1)NCC(F)(F)F,-4.1% (inactive),
Cc1cccc(N2CCN(C3=C(c4ccccc4)C(=O)c4ccccc43)CC2)c1C,4.86% (inactive),
COc1ccc(N2CCN(c3nc(-c4ccccc4F)nc4ccccc34)CC2)cc1,13.6% (inactive),
COc1ccc(S(=O)(=O)n2nc(C)c(S(=O)(=O)N3CCCCCC3)c2C)cc1,-2.68% (inactive),
O=c1c(Cl)c(NCc2ccc(F)cc2Cl)cnn1C12CC3CC(CC(C3)C1)C2,-3.19% (inactive),
O=C(Nc1c2c(nc3ccccc13)CCCC2)c1ccccc1Br,-2.95% (inactive),
CCOc1ccccc1C(=O)Nc1ccc(S(=O)(=O)N2CCCCC2c2cccnc2)cc1 (stereo not drawn),3.25% (inactive),
CCn1c(O)c(N=NC(=O)c2cccc(S(=O)(=O)N3CCCCC3)c2)c2ccccc21,-1.69% (inactive),
Cc1cc(C)c2oc(-c3cccc(NC(=O)c4cccc(F)c4)c3C)nc2c1,-11.5% (inactive),
CC(C)(C)c1ccc(C(=O)NCC(c2ccco2)S(=O)(=O)c2ccc(F)cc2)cc1 (stereo not drawn),20% (inactive),
Cc1ccc(C)n1-c1nnc(N2CCC(C(=O)NCc3ccccc3Cl)CC2)s1,9.93% (inactive),
Cc1c(C(=O)NCc2ccccc2Br)oc2ccc3c(c12)C(=O)CC(C)(C)O3,,10 µM (active)
CCOc1ccc(C(=O)Nc2ccc3nc4c(c(Nc5ccccc5OC)c3c2)CCCC4)cc1,-13% (inactive),
CCCOc1ccc(-c2cccc(NS(=O)(=O)c3ccccc3)c2)nn1,22.4% (inactive),
COc1ccc(C(=O)NCC(c2ccc(N(C)C)cc2)N2CCc3ccccc32)c(OC)c1 (stereo not drawn),0.255% (inactive),
COc1ccc(-n2ccn(CC(=O)Nc3ccc(C)c(C)c3)c(=O)c2=O)cc1OC,8.42% (inactive),
COc1ccc(CCN2C(=O)C3CC=C(C)CC3C2=O)cc1OC (stereo not drawn),-0.134% (inactive),
COc1cc(C(=O)Nc2ccc(OCc3cc(=O)n4cc(C)sc4n3)cc2)cc(OC)c1OC,-1% (inactive),
CC(C)c1ccc(NC(=O)c2ccc3c(O)c(S(=O)(=O)c4ccccc4)c(=O)[nH]c3c2)cc1,,12.6 µM (active)
Cc1ccc(Cl)cc1NC(=O)CCC(=O)N1CC(C)Sc2ccccc21 (stereo not drawn),3.24% (inactive),
CCOc1ccc(NC(=O)CCc2c(C)nn(-c3ccc(N4CCCC4)nn3)c2C)cc1,-3.11% (inactive),
